Among the data in PubChem BioAssay (Tox21) are Potency and cytotoxicity increase values, retold here.

Results filed as inconclusive are left out. A call without a number means that no potency is given here. The source made the active and inactive calls. The call rests on the fitted dose curve; in most records, active means well fitted activation curve with a large enough effect in the repeat runs; inconclusive means weak or mixed curves; inactive means flat fitted curve, though single readings scatter.
Potency means the concentration at half of the fitted maximal effect.

The nature of the assay: A CellTox Green Cytotoxicity Assay to monitor cytotoxicity in HepG2 cells - 8 hour (AID 1224890). Further: nearly all actives have a fitted effect of over 45% in size. As to conditions: CellTox Green fluorescence; series mostly up to 76.8 µM. The text has this: National Center for Advancing Translational Sciences [NCATS]
NIH Chemical Genomics Center [NCGC]
U.S. Environmental Protection Agency [EPA]
National Institutes of Environmental Health Sciences [NIEHS]
National Toxicology Program [NTP]
Cell-based models are critical for drug discovery. Determining the natural cytotoxic effects resulting from test compounds is an essential research activity. A CellTox Green Cytotoxicity Assay to monitor cytotoxicity in real time of continues cell culture during 40 hours of the compound treatment was used to screen Tox21 10K library compounds in HepG2 cells. CellTox Green Cytotoxicity Assay is a nonlytic, homogeneous, biofluorescent method to measure cytotoxicity in cell culture after experimental manipulation. The assay system uses a proprietary asymmetric cyanine dye that is excluded from viable cells but preferentially stains the dead cell's DNA. […] Viable cells produce no appreciable increases in fluorescence. Therefore, the fluorescence signal produced by the binding interaction with dead cell DNA is proportional to cytotoxicity.
The mixture of HepG2 cell suspension and reagents were dispensed at 600cells/6 ul/well in 1536-well tissue culture treated black solid bottom plates using a Multidrop dispenser. After the assay plates were incubated at a 37 C/5% CO2 incubator for 5 hours, 23 nL of compounds dissolved in DMSO, positive and negative controls was transferred to the assay plate by a pintool work station. The plates were incubated at 37 C for 40 hours. The fluorescence intensity were measured at 0h, 8h, 16h, 24h, 32h and 40h time points using ViewLux plate reader during compound treatment.
As for `CCOC(=O)CC(CC(=O)OCC)(OC(C)=O)C(=O)OCC`, the Potency result was “inactive”.
Take `COC(OC)C(C)c1ccccc1` (stereo not given): the Potency result is “inactive”.
In the case of `Nc1ccc(C(=O)OCC(O)CO)cc1` (stereo not given), the Potency result is “inactive”.
With `FC(F)(F)c1ccc(Cl)cc1Cl`, the Potency entry is “inactive”.
On the same count and under the same terms, with `CCCOC(=O)CCCCC(=O)OCCC` the entry was “inactive”.
The same measure, in the same setting: for `CCN(CC)C(=O)C1CN2CCc3cc(OC)c(OC)cc3C2CC1OC(C)=O` (stereo not given) the value was “inactive”.
Take `O=C(Nc1cccc(C2=NCCN2)c1)Nc1cccc(C2=NCCN2)c1`: the cytotoxicity increase is -10.2% [at 15.8 µM] (inactive).
As for `COc1cccc2sc(N)nc12`, the Potency entry was “inactive”.
With `C[Si]1(C)N[Si](C)(C)N[Si](C)(C)N1`, the Potency entry is “inactive”.
The same measure, in the same setting: with `Cc1cccc(NC(=S)N(C)C)c1` the entry was “inactive”.
On the same count and under the same terms, with `CC(C)COC(=O)/C=C/c1ccccc1` the entry was “inactive”; with `CC(C)c1ccccc1O`, “inactive”.
Take `CCc1nccnc1C`: the Potency result was “inactive”.
Consider `CCN(CCO)c1cccc(C)c1`, for which the Potency result is “inactive”.
Still for that read-out and setting: with `CC(=O)Nc1ccc(C)cc1` the entry was “inactive”.
Same read-out and setting: with `O=C1OC(=O)c2ccccc21` the entry was “inactive”; with `N#CCCOCCOCCC#N`, “inactive”.
For the molecule `Cc1c(C(C)C)c(=O)n(-c2ccccc2)n1C`, the Potency result is “inactive”.
Same read-out and setting: with `O=C1c2ccccc2-c2ccccc21` the entry was “inactive”.
On the same count and under the same terms, with `C=CCOc1c(Br)cc(Br)cc1Br` the entry was “inactive”; with `CCOC(=O)CCc1ccccc1`, “inactive”; with `OCCCCCCCl`, “inactive”.
In the case of `CC(=O)Nc1ncc([N+](=O)[O-])s1`, the Potency result was “inactive”.
With `CCCCCC(=O)OCC`, the Potency result is “inactive”.
On the same count and under the same terms, for `COCCOCCOCCOC` the value was “inactive”.
On the same count and under the same terms, for `CN(C1CCCCC1)S(=O)(=O)c1ccccc1N` the value was “inactive”.
With `C=COCCOCCOC=C`, the Potency result is “inactive”.
Still for that read-out and setting: with `CCCCC[Si](OCC)(OCC)OCC` the entry was “inactive”; with `O=C(/C=C/c1ccccc1)NCCO`, 10.7 µM (active).
The same measure, in the same setting: for `CC(C)CCC(=O)CCC(C)C` the value was “inactive”.
Turning to `CCCCOC(=O)C(=O)OCCCC`, the Potency result was “inactive”.
On the same count and under the same terms, for `CCCCCCCCCCCCC1CO1` (stereo not given) the value was “inactive”.
For the molecule `CCCO`, the Potency entry was “inactive”.
For `CCCCOC(=O)[C@@H](C)Oc1ccc(Oc2ccc(C(F)(F)F)cn2)cc1`, the Potency result was “inactive”.
As for `BrC/C=C/CBr`, the cytotoxicity increase is -2.29% [at 15.8 µM] (inactive).
For the molecule `O=C(O)/C=C/c1ccccc1`, the Potency entry was “inactive”.
Turning to `C1=C\CC/C=C\CC/1`, the Potency result was “inactive”.
The same measure, in the same setting: for `O=C(c1ccc2c(c1)C(=O)OC2=O)c1ccc2c(c1)C(=O)OC2=O` the value was “inactive”.
Still for that read-out and setting: for `CCC(CO)CO` the value was “inactive”.
In the case of `COc1cc2c(Nc3ccc(Br)cc3F)ncnc2cc1OCC1CCN(C)CC1`, the Potency result is “inactive”.
